± gives the standard deviation of the averaged measurements. Whole data set: some 33,000 sequences, median “E-score (rank enrichment, -0.5 to 0.5)” near -0.0043, cut for the highest 2% near 0.24. This is one part of a sample in which the highest values are shown more often than they occur.
tested on: 2Sp-muMax20 (muMax20 with two 2,6-bis(methyl)pyridine Cys staples); assay: PBM 8-mer E-score (E-score (rank enrichment, -0.5 to 0.5)); higher = stronger preferential binding
Experimental: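 Protein binding microarray (universal PBM chip covering all 10-mers in fixed probe flanks) with chemically synthesized human Max(13-93) bHLH-LZ analogs (not full-length Max) bearing noncanonical residues (hArg, Tha, Aib, Nle at 65) and aromatic Cys staples. Read-out per 8-mer (and its reverse complement): E-score (rank-based enrichment, -0.5 to 0.5) and Z-score of median probe intensity.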

| Sequence | PBM 8-mer E-score |
| --- | --- |
| CCTCTTAG | -0.00532 ± 0.11 |
| CGACGAGA | -0.147 ± 0.078 |
| CTTTAAAC | 0.0827 ± 0.097 |
| CACACACC | -4e-05 ± 0.065 |
| GGCAACGA | -0.123 ± 0.0029 |
| AAGGCCGG | -0.146 ± 0.023 |
| CCGGGAAA | -0.0853 ± 0.032 |
| CCGCTGGA | -0.157 ± 0.04 |
| GATCCGAC | -0.198 ± 0.026 |
| AATTCTAA | 0.133 ± 0.092 |
| ATAGTAAT | 0.19 ± 0.084 |
| CATATAAA | 0.323 ± 0.008 |
| CTGTTAAC | 0.0735 ± 0.0019 |
| AATCCACT | -0.0636 ± 0.11 |
| GCTGTATA | 0.25 ± 0.021 |
| AACGTGGC | 0.163 ± 0.041 |
| CTTTTGTA | 0.0481 ± 0.15 |
| CTCCCCCC | -0.0388 ± 0.051 |
| AAGCATCC | -0.0641 ± 0.07 |
| GCTAGACC | -0.164 ± 0.049 |
| GCTTAGTA | 0.0418 ± 0.019 |
| AGCTGGGA | -0.08 ± 0.019 |

| Sequence | PBM 8-mer E-score |
| --- | --- |
| ACAAGTCG | 0.0191 ± 0.009 |
| GCTGCTGA | -0.206 ± 0.048 |
| AATATGTG | 0.191 ± 0.037 |
| CAGATATA | 0.0905 ± 0.056 |
| ATAAGGAT | 0.258 ± 0.011 |
| CACATCTC | -0.00875 ± 0.02 |
| ATTAGCTC | 0.0373 ± 0.031 |
| ATAATTTA | 0.284 ± 0.12 |
| AGACCCCC | -0.388 ± 0.063 |
| CATTCAAA | 0.256 ± 0.027 |
| AAACAGAA | 0.168 ± 0.015 |
| ATATAACG | 0.302 ± 0.039 |
| ACATGCAC | 0.0958 ± 0.01 |
| CCATGGGG | -0.0568 ± 0.073 |
| GGATAAAA | 0.0526 ± 0.098 |
| GCTTCAGA | -0.0923 ± 0.073 |
| ACCTTGAT | 0.0217 ± 0.046 |
| ATAATTGA | 0.2552 ± 0.0018 |
| CCATCGAC | -0.131 ± 0.028 |
| AATACCTA | 0.244 ± 0.03 |
| ATAACACC | 0.0871 ± 0.057 |
| AACCTCTG | -0.064 ± 0.059 |

| Sequence | PBM 8-mer E-score |
| --- | --- |
| AATTTGGG | 0.254 ± 0.017 |
| ATACAGTC | 0.0481 ± 0.076 |
| CACAACGG | -0.145 ± 0.066 |
| GACTCTAC | -0.0372 ± 0.069 |
| AACAAATA | 0.212 ± 0.063 |
| ATCAATTG | 0.255 ± 0.068 |
| ACATTATA | 0.282 ± 0.0059 |
| CCCAACAA | 0.177 ± 0.0058 |
| GAATGACA | -0.0425 ± 0.0067 |
| CATAATAC | 0.249 ± 0.028 |
| ACCTTGAC | 0.00626 ± 0.011 |
| GCGAAGGA | -0.1 ± 0.011 |
| CAACCCCC | -0.196 ± 0.022 |
| TAAGAGCA | 0.145 ± 0.072 |
| CTTATGAC | 0.0201 ± 0.0061 |
| GTTTAGGA | -0.13 ± 0.036 |
| ATTGGGGC | 0.253 ± 0.019 |
| ATTTTGTG | 0.0633 ± 0.081 |
| GCGACCCA | -0.125 ± 0.0022 |
| CAGCTGGC | 0.00279 ± 0.062 |
| GTATTCTA | 0.134 ± 0.021 |
| AAAAATTA | 0.116 ± 0.052 |

| Sequence | PBM 8-mer E-score |
| --- | --- |
| GTAAATAA | 0.157 ± 0.059 |
| AACATGTC | 0.143 ± 0.038 |
| GATGTACA | 0.165 ± 0.009 |
| ATAATACA | 0.271 ± 0.0055 |
| CCAATGGG | -0.162 ± 0.09 |
| AACGTCTG | -0.086 ± 0.17 |
| GCAAGCAC | -0.00775 ± 0.028 |
| AGTCATAG | 0.0709 ± 0.034 |
| GAAGTGTA | -0.0146 ± 0.06 |
| GTCTTTGA | -0.121 ± 0.016 |
| AATTATAA | 0.3 ± 0.026 |
| AAACTGTA | 0.00471 ± 0.023 |
| AGAGTTGC | -0.124 ± 0.013 |
| ATAGCATG | 0.258 ± 0.037 |
| CTACAAGC | -0.0442 ± 0.059 |
| CTTTCGTC | -0.0338 ± 0.038 |
| GTGGTCGA | 0.0711 ± 0.071 |
| TACGAGAA | 0.0414 ± 0.0095 |
| GAATGCTA | -0.14 ± 0.023 |
| ACCCCTTC | 0.273 ± 0.015 |

From the supplement of paper PMC12636033
